Only some compounds are listed: those with a hit (about 21% of all), similar ones and a draw of the others.
DRD3 antagonist = qHTS of D3 Dopamine Receptor Antagonist: qHTS; D3R cells, DiscoveRx beta-arrestin luminescence, antagonist mode; hits give low values; max response, negative = inhibition, %; 360,000 compounds, 2.5% hits; in the data active = max response below about -50%; inconclusive = no clear call, values can overlap the other calls; note: % is set by controls: 0 for no effect and ±100 for the full control effect
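Cells expressing the human receptor were seeded at 1500 cells/well, incubated overnight at 37 degrees C in 5% CO2, then exposed to library compounds with dopamine controls for 90 minutes at 37 degrees C before luminescent detection.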
ClpP mod = qHTS Assay for Activators of ClpP | ATP-dependent Clp protease proteolytic subunit (Bacillus subtilis (strain 168)), P80244 | purified B. subtilis ClpP, FRET peptide cleavage, 20 min | Potency, µM (top dose mostly 57.5 µM), for the others: top-dose activity change, negative = active | 340,000 compounds, 1.9% hits; active = well fitted falling curve with a large enough effect; inconclusive = small, poorly fitted or top-dose-only effect; inactive = no such curve, though single readings can be large or run the other way; note: potency is the fitted concentration of half-maximal effect; the source files actives as falling curves though it sought activators and does not explain the sign; nearly all actives have a fitted effect of over 65% in size
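Buffer: 100 mM Tris/HCl pH8, 100 mM KCl, 0.05% low protease BSA, 2.5% glycerol, 0.01% Tween-20. ClpP 10 microg/mL final; 20 min RT; delta FRET normalized to ADEP and DMSO controls.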
DRD3 agonist = qHTS of D3 Dopamine Receptor Agonist: qHTS | D3R DiscoveRx beta-arrestin cells, luminescence, 90 min | max activation, % | 410,000 compounds, 0.58% hits; in the data active = max activation above about 30%; note: 0% is about no effect
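Agonist-mode cell screen: cells plated at 1500/well and incubated overnight at 37 °C, then exposed to library compounds for 90 min at 37 °C. Detection reagent was added for 30–60 min at room temperature, and luminescence was read.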
DT40 TDP1 CPT = qHTS for Inhibitors of human tyrosyl-DNA phosphodiesterase 1 (TDP1): qHTS in cells in presence of CPT | chicken DT40 Tdp1-/-;hTDP1 cells + 20 nM CPT, ATP luminescence, 48 h | Potency, µM (top dose mostly 46.2 µM), for the others: at the top dose activity change, negative = growth inhibition, hits mostly inhibitors | 420,000 compounds, 12% hits | AID 686979, 2013; note: potency is the fitted concentration of half-maximal effect; % is set by controls: 0 for no effect and ±100 for the full control effect; nearly all actives have a fitted effect of over 55% in size
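Cell growth measured by CellTiter-Glo luminescence after a minimum 48 h, 37 C compound exposure with 20 nM CPT in Tdp1-knockout DT40 cells stably expressing hTDP1, seeded 400/well; qHTS titration format.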
TDP1 cell noCPT = qHTS for Inhibitors of human tyrosyl-DNA phosphodiesterase 1 (TDP1): qHTS in cells in absence of CPT; DT40 Tdp1-/- hTDP1 cells, no CPT, ATP luminescence, 48 h; Potency, µM (titrated, usually from 46.2 µM), for inactives: at the highest dose activity change, negative = growth inhibition, usual class: inhibitors; 420,000 compounds, 15% hits; note: potency is the fitted concentration of half-maximal effect; % is set by controls: 0 for no effect and ±100 for the full control effect; nearly all actives have a fitted effect of over 55% in size
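No-CPT arm: Tdp1-/-;hTDP1 DT40 cells (400/well) plus compounds, incubated ≥48 hr at 37 °C. Readout CellTiter-Glo luminescence.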
IL-1B inflam inh = qHTS for Inhibitors of Inflammasome Signaling: IL-1-beta AlphaLISA Primary Screen | THP-1 LPS/ATP IL-1B secretion, AlphaLISA, 16 h; hits give low values | activity change, % at 57.5 µM | 360,000 compounds, 4.7% hits; in the data active = activity change below about -50%; inconclusive = mostly about -30% to -49%; note: % is set by controls: 0 for no effect and ±100 for the full control effect
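THP-1 cells pretreated 1 hr with compounds (up to 57.5 uM final), then stimulated with LPS (250 ng/mL final) plus ATP (1.25 mM final); secreted IL-1B measured by AlphaLISA after 16 hr, decreased signal indicating inhibition.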
Starred values were filed as active, the others as inactive; i = inactive; ? = inconclusive; . = not tested or not shown. Unless noted, calls come from the whole dose curve; as a rule, active = well fitted inhibition curve with a large enough effect; inconclusive = small, poorly fitted or top-dose-only effect; inactive = flat fitted curve, though single readings scatter.

SMILES	DRD3 antagonist	ClpP mod	DRD3 agonist	DT40 TDP1 CPT	TDP1 cell noCPT	IL-1B inflam inh
CC1=C(c2ccc(C)cc2)S(=O)(=O)N(Cc2ccc(C(=O)Nc3ccc(C)c(F)c3)cc2)C1=O	.	-23%	-11	26µM*	?	.
COc1ccc2[nH]c3c(Cl)ncnc3c2c1	-7	0%	-2	7%	?	?
FC(F)(F)c1cnc(N2CCN(C(=S)NCc3ccccc3)CC2)c(Cl)c1	?	.	-11	?	21µM*	-93*
Cc1cccc(Nc2nnc(SCC(=O)N(C)C3CCS(=O)(=O)C3)s2)c1C (configuration not stated)	3	1%	2	-20%	?	i
O=C(CCCl)N1c2ccccc2C=Cc2ccccc21	-10	-2%	2	?	15µM*	-29
COc1ccc(CNC(=O)CN(Cc2ccccc2)S(=O)(=O)c2ccc(Cl)cc2)cc1	22	0%	-22	?	18µM*	-16
O=C(COc1coc(CN2CCN(c3ccccc3)CC2)cc1=O)Nc1cccc(F)c1	15	1%	-1	-23%	-21%	14
CC12CCC(=O)N1C(C(=O)N1CCN(c3ccc(C(F)(F)F)cc3[N+](=O)[O-])CC1)CS2 (configuration not stated)	-10	-2%	0	21µM*	26µM*	0
COc1cccc(C2CC(c3c(-c4ccccc4)c4cc(Cl)ccc4[nH]c3=O)=NN2S(C)(=O)=O)c1OC (configuration not stated)	-30	?	-12	21µM*	16µM*	?
O=C(C[C@@H]1C/C=C\CC[C@H](Cc2ccc(F)cc2)C(=O)OC[C@@H]2CCCN2C1=O)NCCO	0	3%	-5	?	?	3
O=C(CCn1cccn1)N1CCCC(N2CCN(c3cccc(C(F)(F)F)c3)CC2)C1 (configuration not stated)	3	-1%	0	?	15µM*	2
COc1ccccc1CNc1ccc(-c2nc(-c3cccc(C)c3)no2)cc1[N+](=O)[O-]	.	2%	3	-1%	-15%	.
O=C(Nc1ccc(SC(F)F)cc1)c1ccc2nccnc2c1	-3	1%	-1	?	?	-97*
C/C1=C/CC(C)(C)/C=C/C/C(C)=C/CC1	.	.	.	-4%	-21%	.
COc1ccc(C)cc1-n1nnc(S(=O)(=O)c2ccc(C)cc2)c1C	.	-1%	7	?	?	.
COc1ccccc1CNS(=O)(=O)c1ccc(-c2cc(C)no2)cc1	-9	0%	-2	0.58µM*	0.58µM*	51
CCOc1cc(/C=N/NC(N)=S)cc(Br)c1OCc1ccccc1C	-15	0%	1	5.8µM*	16µM*	68
O=C1c2ccccc2C(c2nnnn2Cc2ccccc2)N1CCc1ccc(O)cc1 (configuration not stated)	21	1%	6	-13%	-23%	10
CN1CCc2c(n(CC(O)CN3C(=O)c4ccccc4S3(=O)=O)c3ccccc23)C1=O (configuration not stated)	0	-5%	4	5%	-9%	-19
CCC(C)CCN1C(Nc2ccccc2)=NC[C@@H]1C (some centres not stated)	-20	0%	10	?	12µM*	5
COc1ccccc1NC(=O)Cn1nc2c3cc(F)ccc3n(Cc3cccc(C)c3)cc-2c1=O	.	-1%	3	0%	19%	.
Cc1onc(-c2ccccc2Cl)c1C(=O)NCC(=O)O	23	0%	-4	-11%	11%	45
Cc1ccc(OCc2cc(C(=O)N3CCN(C4CCCCC4)CC3)no2)cc1C	-6	1%	-9	16µM*	?	8

Compound activity (PubChem BioAssay)
